Assay [1] can be described thus: inhibitors of TNFa-induced NFkB p65 translocation, primary screen, imaging, HUVEC, MLSMR starter and 10KST1 sets (AID 438;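 active = inhibition above 20% together with a positive visual image hit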;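 note: compound added about 3h40 before a 20 min TNFalpha stimulation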;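 for inhibition: signal is the nuclear over cytoplasmic p65 intensity ratio per well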). The settings on record: HUVEC TNFa-induced p65 nuclear translocation; cell count: measured here: nuclei count (cytotoxicity indicator), at 2.08 µM; inhibition: at 2 µM, stronger effect = higher value, 0% TNFa-plus-vehicle, 100% no-TNFa wells.
A short description of assay [2]: reduction of polyQ htt aggregates in cells – imaging, exon1htt(103Q)mCFP cells, high-content imaging, primary screen (AID 483;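 active = visual image review flags a hit and inhibition of aggregation exceeds 20%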;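 note: compound exposure lasted 3 days before fixation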;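 for nuclei count: percent of the per-plate median nuclei count of sample wells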). Conditions: exon1htt(103Q)mCFP cell line, aggregate imaging, at 2 µM; inhibition of aggregation: stronger effect = higher value; nuclei count: measured here: cell count, toxicity.
Assay [3] in a line: endothelial E-selectin expression blockers – imaging, HUVEC, immunofluorescence, MLSMR starter and 10KST1 sets, primary screen (AID 487;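 active = visually confirmed hit in the image check and inhibition above 20%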;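 for inhibition: signal is fraction of cell area covered by stained E-selectin grains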;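 for nuclei count: 100% = median nuclei count of all wells on the same plate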). The settings on record: HUVEC TNFalpha-induced E-selectin immunofluorescence imaging, at 2 µM; inhibition: stronger effect = higher value; nuclei count: measured here: cell number, toxicity.
In assay [4] the target is Voltage-gated potassium channel subunit beta-2 (Rattus norvegicus) (UniProt P62483). Briefly: inhibitors of rat Kvbeta2 reductase activity – biochemical, NADPH fluorescence, primary screen (AID 622;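 active = fluorescence slope higher than the sample average by over 3 SD, cut at about -0.22 in these data, passing the limit was not always enough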;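 note: slope of raw intensity against log time taken from 70 to 1610 s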). The settings on record: recombinant KvBeta, 4-cyanobenzaldehyde reduction, at 10 µM, stronger effect = higher value.
For assay [5] the target is unchanged. In words: enhancers of rat Kvbeta2 NADPH turnover – biochemical, NADPH fluorescence, primary screen (AID 623;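 active = NADPH fluorescence slope more negative than the mean of all samples by about 3 SD, 99.7% confidence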;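 note: fluorescence intensity change per second fitted from 20 to 320 s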). The settings on record: Recombinant KvBeta, NADPH fluorescence decrease slope, 10 min; at 10 µM; stronger effect = lower value.
The target in assay [6] is Alpha-2C adrenergic receptor (Homo sapiens) (UniProt P18825). Briefly: compounds altering alpha2C-coupled GIRK flux – cell-based, HEK293 alpha2C/GIRK1/2, thallium flux, primary screen (AID 624).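 Note: slope of fluorescence ratio to pre-addition baseline per second over 15 to 24 s.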 The settings on record: thallium flux BTC fluorescence, at 10 µM, actives lie on both sides.
Assay [7] in a line: blockers of RIG-like receptor reporter activation – cell-based, Sendai virus stimulus, luciferase, 10K MLSCN set, TLR/RLR signaling modifier project, primary screen (AID 602276;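 active = inhibition at or above 50% at 10 µM; inactive = inhibition below 50%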;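 note: firefly luciferase from ISG56 promoter only with Renilla not read in this screen; 0% = Sendai virus plus DMSO and 100% = medium plus DMSO without virus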). Conditions: HEK293 RL24 IRF3 luciferase reporter, at 10 µM, stronger effect = higher value.
A short description of assay [8]: TLR3 IRF3 reporter activation blockers – cell-based, poly I:C stimulus, luciferase, 10K MLSCN set, primary screen (AID 602277;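 active = inhibition of the reporter signal at or above 50%; inactive = inhibition below 50%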). The settings on record: HEK293-TLR3 RL24 IRF3 luciferase reporter, at 10 µM, stronger effect = higher value.

These results are taken from PubChem BioAssay.

Calls of active or inactive are those of the source.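 Rule for the calls, unless noted: active = fluorescence slope after compound addition differing from the mean of all screened samples at 99.7% confidence, in either direction; inactive = the rest.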

Alpha-2C adrenergic receptor (Homo sapiens), sequence (P18825 whole entry, looked up): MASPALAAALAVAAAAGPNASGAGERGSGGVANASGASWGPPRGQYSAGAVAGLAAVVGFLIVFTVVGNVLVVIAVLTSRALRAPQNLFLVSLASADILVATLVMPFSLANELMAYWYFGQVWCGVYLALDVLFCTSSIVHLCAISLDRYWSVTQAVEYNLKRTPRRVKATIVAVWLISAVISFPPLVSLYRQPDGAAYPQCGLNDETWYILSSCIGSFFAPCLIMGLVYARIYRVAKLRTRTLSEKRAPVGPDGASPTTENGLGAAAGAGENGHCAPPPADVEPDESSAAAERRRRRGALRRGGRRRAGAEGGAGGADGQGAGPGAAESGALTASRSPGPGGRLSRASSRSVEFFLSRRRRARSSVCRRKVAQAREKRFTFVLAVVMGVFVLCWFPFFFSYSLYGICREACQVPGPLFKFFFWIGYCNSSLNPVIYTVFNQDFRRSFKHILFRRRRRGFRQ
Voltage-gated potassium channel subunit beta-2 (Rattus norvegicus), sequence (P62483 whole entry, looked up): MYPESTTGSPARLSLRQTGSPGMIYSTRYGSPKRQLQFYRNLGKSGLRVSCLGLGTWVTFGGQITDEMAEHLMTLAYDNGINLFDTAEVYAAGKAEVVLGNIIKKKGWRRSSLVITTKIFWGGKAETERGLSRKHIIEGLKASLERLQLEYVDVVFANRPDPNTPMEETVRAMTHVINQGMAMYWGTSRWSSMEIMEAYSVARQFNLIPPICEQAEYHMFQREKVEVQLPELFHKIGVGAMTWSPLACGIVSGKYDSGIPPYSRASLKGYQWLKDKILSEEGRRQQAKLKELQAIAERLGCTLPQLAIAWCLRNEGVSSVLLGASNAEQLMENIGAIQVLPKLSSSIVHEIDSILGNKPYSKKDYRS

In the case of `O=C(OC1CCOC1=O)c1ccc(S(=O)(=O)N2CCCCCC2)cc1` (centres undefined), the cell count in assay [1] worked out at 466. The inhibition in assay [1] was 1.1% (inactive); in assay [3], -116% (inactive); in assay [7] it was 5.47% (inactive); in assay [8], 14.9% (inactive). Further, the inhibition of aggregation in assay [2] was -2.3% (inactive). Besides, the nuclei count in assay [2] turned out to be 92.8%; in assay [3], 97.1%. In addition, the fluorescence slope in assay [4] was -0.329 (inactive). Also, the NADPH fluorescence slope in assay [5] was 7.8e-06 (inactive). For the same compound, the slope in assay [6] was 0.00585 (inactive).

For `Cc1ccc(C(c2nnnn2CCC(C)C)N2CCN(C)CC2)cc1` (centres undefined), the cell count in assay [1] was 417. Also, the inhibition in assay [1] is 1% (inactive); in assay [3], -73.9% (inactive); in assay [7], 13.9% (inactive); in assay [8], -3.3% (inactive). In addition, the inhibition of aggregation in assay [2] was 8.9% (inactive). Further, the nuclei count in assay [2] worked out at 73.1%; in assay [3], 108%. Also, the fluorescence slope in assay [4] was -0.598 (inactive). The NADPH fluorescence slope in assay [5] was -4.8e-05 (inactive). The slope in assay [6] is 0.00252 (inactive).

For `COc1ccc(C)cc1NC(=O)C1CCN(S(=O)(=O)c2cccc3cccnc23)CC1`, the cell count in assay [1] came out at 539. The inhibition in assay [1] was -6.5% (inactive); in assay [3], -6.8% (inactive); in assay [7], 14.3% (inactive); in assay [8], 30.4% (inactive). Moreover, in assay [2], the inhibition of aggregation was 13.2% (inactive). In addition, the nuclei count was determined as 76.6% in assay [2] and 106% in assay [3]. Moreover, the fluorescence slope in assay [4] is -0.535 (inactive). In addition, in assay [5], the NADPH fluorescence slope is -4.1e-05 (inactive). In assay [6], the slope is 0.00559 (inactive).

Take `CCC(CC)n1[nH]c(=O)c2c(C)cc(C)nc21`: the cell count in assay [1] was found to be 368. Moreover, the inhibition in assay [1] was 0.2% (inactive); in assay [3], 13.4% (inactive); in assay [7], 6.59% (inactive); in assay [8], 13.6% (inactive). Also, the inhibition of aggregation in assay [2] is 0.4% (inactive). Besides, the nuclei count in assay [2] and in assay [3] was 106% throughout. Besides, the fluorescence slope in assay [4] is -0.299 (inactive). Also, the NADPH fluorescence slope in assay [5] was -6.9e-05 (inactive). Moreover, in assay [6], the slope is 0.00499 (inactive).

As for `CCCn1nc(NC(=O)c2cccs2)c2cc3cc(OC)ccc3nc21`, in assay [1], the cell count was found to be 630. Moreover, the inhibition in assay [1] was -6.8% (inactive); in assay [3], -20.4% (inactive); in assay [7], -4.8% (inactive); in assay [8] it was -37.7% (inactive). Moreover, in assay [2], the inhibition of aggregation is -8% (inactive). The nuclei count came to 104% in assay [2] and 112% in assay [3]. Further, in assay [4], the fluorescence slope was -0.119 (inactive). Besides, in assay [5], the NADPH fluorescence slope is 2.2e-05 (inactive). Moreover, in assay [6], the slope was 0.00675 (inactive).

In the case of `Cc1ccc(N2C(=O)c3ccccc3C2O)nc1` (centres undefined), in assay [1], the cell count is 627. Also, the inhibition was 0.8% (inactive) in assay [1], -15.9% (inactive) in assay [3], 48.3% (inactive) in assay [7] and 41.4% (inactive) in assay [8]. In addition, the inhibition of aggregation in assay [2] is -27.7% (inactive). Besides, the nuclei count in assay [2] and in assay [3] was 117% in each case. Besides, the fluorescence slope in assay [4] was -0.587 (inactive). The NADPH fluorescence slope in assay [5] is -2.2e-05 (inactive). Also, the slope in assay [6] was 0.00652 (inactive).

Turning to `Cc1nc(NC(=O)c2csc3ccccc23)sc1C`, the cell count in assay [1] turned out to be 386. Besides, the inhibition in assay [1] is -2.7% (inactive); in assay [3] it was -38.1% (inactive); in assay [7] it was -31.4% (inactive); in assay [8], -86.4% (inactive). In addition, the inhibition of aggregation in assay [2] is -3.7% (inactive). Moreover, the nuclei count was 103% in assay [2] and 117% in assay [3]. For the same compound, the fluorescence slope in assay [4] is -0.504 (inactive). The NADPH fluorescence slope in assay [5] was -5.5e-05 (inactive). Further, in assay [6], the slope is 0.00508 (inactive).

On to `CCN(CC(=O)Nc1c(C(=O)OC)[nH]c2ccccc12)c1ccc2c(c1)OCO2`, for which the cell count in assay [1] was found to be 309. Further, the inhibition was -2.1% (inactive) in assay [1], -53.3% (inactive) in assay [3], 20.2% (inactive) in assay [7] and 8.63% (inactive) in assay [8]. In addition, the inhibition of aggregation in assay [2] is -25.6% (inactive). The results for the nuclei count in assay [2] and in assay [3] were 70.8% and 103%, respectively. Also, the fluorescence slope in assay [4] is -0.376 (inactive). Moreover, the NADPH fluorescence slope in assay [5] is -6.7e-05 (inactive). Moreover, in assay [6], the slope was 0.00578 (inactive).

For `O=C(CSCCSCC(=O)c1ccco1)c1ccco1`, the cell count in assay [1] was 594. The inhibition in assay [1] was -6.1% (inactive); in assay [3], -44.4% (inactive); in assay [7], 7.09% (inactive); in assay [8] it was 7.22% (inactive). Moreover, the inhibition of aggregation in assay [2] was -12% (inactive). For the same compound, the nuclei count in assay [2] came out at 84.7%; in assay [3], 138%. Also, the fluorescence slope in assay [4] was -0.421 (inactive). In assay [5], the NADPH fluorescence slope is -6.5e-05 (inactive). Moreover, the slope in assay [6] was 0.00644 (inactive).

In the case of `CCc1ccccc1-n1c(SCC(=O)N2CCCC2)nnc1-c1ccccn1`, in assay [1], the cell count amounted to 484. Moreover, the inhibition in assay [1] was 2.5% (inactive); in assay [3] it was -11.2% (inactive); in assay [7], -2.19% (inactive); in assay [8], 4.38% (inactive). For the same compound, in assay [2], the inhibition of aggregation is -5.8% (inactive). For the same compound, the nuclei count in assay [2] came to 116%; in assay [3], 104%. Further, the fluorescence slope in assay [4] was -0.524 (inactive). In addition, in assay [5], the NADPH fluorescence slope is 5e-05 (inactive). For the same compound, the slope in assay [6] is 0.00548 (inactive).

Turning to `O=C(Nc1nnc(N2CCCCCC2)s1)c1cc(-c2ccc(Br)cc2)on1`, the cell count in assay [1] stood at 890. For the same compound, the inhibition in assay [1] is 1.2% (inactive); in assay [3], -76.6% (inactive); in assay [7] it was 5.43% (inactive); in assay [8], 23.2% (inactive). The inhibition of aggregation in assay [2] is 5.2% (inactive). The nuclei count amounted to 85.6% in assay [2] and 120% in assay [3]. Besides, in assay [4], the fluorescence slope was -0.612 (inactive). In addition, the NADPH fluorescence slope in assay [5] is -2.8e-06 (inactive). Besides, the slope in assay [6] was 0.00651 (inactive).

Take `CCOC(=O)CC(=O)Nc1c(C)cc(C)cc1C`: the cell count in assay [1] came to 270. In addition, the inhibition in assay [1] was 7.5% (inactive); in assay [3], 6.5% (inactive); in assay [7], -9.54% (inactive); in assay [8], 2.4% (inactive). The inhibition of aggregation in assay [2] is 12.8% (inactive). Also, the nuclei count in assay [2] was found to be 87.4%; in assay [3] it was 105%. The fluorescence slope in assay [4] was -0.416 (inactive). Moreover, the NADPH fluorescence slope in assay [5] is 6.4e-05 (inactive). In addition, the slope in assay [6] is 0.00527 (inactive).

`COCCn1c(SCC(=O)Nc2ccc3c(c2)OCCO3)nc2c(c1=O)SC(C)C2` (centres undefined): the cell count in assay [1] was 715. In addition, the inhibition in assay [1] was -4.4% (inactive); in assay [3], -36.9% (inactive); in assay [7], -10.2% (inactive); in assay [8], -0.542% (inactive). Also, the inhibition of aggregation in assay [2] was -19.9% (inactive). The nuclei count in assay [2] was 106%; in assay [3], 116%. In addition, the fluorescence slope in assay [4] was -0.413 (inactive). Besides, the NADPH fluorescence slope in assay [5] was 3.3e-05 (inactive). In assay [6], the slope is 0.00496 (inactive).

For the compound `O=C(NCC1CCCO1)C1CCCN(S(=O)(=O)c2cccc3nsnc23)C1` (centres undefined), in assay [1], the cell count came to 801. In addition, the inhibition in assay [1] is -1.6% (inactive); in assay [3], -30.2% (inactive); in assay [7], 0.526% (inactive); in assay [8] it was -1.36% (inactive). Besides, the inhibition of aggregation in assay [2] is 30.3% (inactive). Moreover, the values for the nuclei count in assay [2] and in assay [3] were 122% and 114%, respectively. Further, the fluorescence slope in assay [4] was -0.434 (inactive). Also, in assay [5], the NADPH fluorescence slope is 6e-05 (inactive). For the same compound, in assay [6], the slope was 0.00536 (inactive).
